The source of these data is ChEMBL document CHEMBL2218924, “A broad activity screen in support of a chemogenomic map for kinase signalling research and drug discovery” (Biochem J, 2013).

Experiment [1] concerns the target T1, Serine/threonine-protein kinase BRSK1 (Homo sapiens) (UniProt Q8TDC3).
T1 sequence (whole entry): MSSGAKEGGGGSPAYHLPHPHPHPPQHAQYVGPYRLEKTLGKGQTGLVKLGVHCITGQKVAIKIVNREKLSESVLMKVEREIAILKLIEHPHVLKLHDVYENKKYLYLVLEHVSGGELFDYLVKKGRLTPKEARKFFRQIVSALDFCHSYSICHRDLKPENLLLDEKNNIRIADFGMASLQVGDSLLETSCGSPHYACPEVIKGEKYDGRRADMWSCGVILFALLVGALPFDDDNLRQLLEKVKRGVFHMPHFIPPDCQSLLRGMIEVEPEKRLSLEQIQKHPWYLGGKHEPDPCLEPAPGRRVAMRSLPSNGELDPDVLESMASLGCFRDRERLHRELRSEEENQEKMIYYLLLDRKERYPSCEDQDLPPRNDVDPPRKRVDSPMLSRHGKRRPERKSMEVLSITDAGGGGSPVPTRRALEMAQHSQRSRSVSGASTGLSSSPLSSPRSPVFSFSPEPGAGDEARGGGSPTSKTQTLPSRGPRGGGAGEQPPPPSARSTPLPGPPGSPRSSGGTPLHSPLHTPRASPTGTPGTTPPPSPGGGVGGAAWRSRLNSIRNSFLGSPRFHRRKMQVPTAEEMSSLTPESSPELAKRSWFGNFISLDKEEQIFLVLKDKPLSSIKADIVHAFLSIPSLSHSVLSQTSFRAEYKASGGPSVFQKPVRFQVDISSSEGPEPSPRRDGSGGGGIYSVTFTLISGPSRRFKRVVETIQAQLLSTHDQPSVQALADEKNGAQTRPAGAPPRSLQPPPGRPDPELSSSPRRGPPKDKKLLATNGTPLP
The settings on record: at 1 µM.

In experiment [2] the target is T1, Serine/threonine-protein kinase BRSK1 (Homo sapiens). Particulars: at 10 µM.
For experiment [3], the target named is T2, Serine/threonine-protein kinase BRSK2 (Homo sapiens) (UniProt Q8IWQ3).
T2 sequence (whole entry): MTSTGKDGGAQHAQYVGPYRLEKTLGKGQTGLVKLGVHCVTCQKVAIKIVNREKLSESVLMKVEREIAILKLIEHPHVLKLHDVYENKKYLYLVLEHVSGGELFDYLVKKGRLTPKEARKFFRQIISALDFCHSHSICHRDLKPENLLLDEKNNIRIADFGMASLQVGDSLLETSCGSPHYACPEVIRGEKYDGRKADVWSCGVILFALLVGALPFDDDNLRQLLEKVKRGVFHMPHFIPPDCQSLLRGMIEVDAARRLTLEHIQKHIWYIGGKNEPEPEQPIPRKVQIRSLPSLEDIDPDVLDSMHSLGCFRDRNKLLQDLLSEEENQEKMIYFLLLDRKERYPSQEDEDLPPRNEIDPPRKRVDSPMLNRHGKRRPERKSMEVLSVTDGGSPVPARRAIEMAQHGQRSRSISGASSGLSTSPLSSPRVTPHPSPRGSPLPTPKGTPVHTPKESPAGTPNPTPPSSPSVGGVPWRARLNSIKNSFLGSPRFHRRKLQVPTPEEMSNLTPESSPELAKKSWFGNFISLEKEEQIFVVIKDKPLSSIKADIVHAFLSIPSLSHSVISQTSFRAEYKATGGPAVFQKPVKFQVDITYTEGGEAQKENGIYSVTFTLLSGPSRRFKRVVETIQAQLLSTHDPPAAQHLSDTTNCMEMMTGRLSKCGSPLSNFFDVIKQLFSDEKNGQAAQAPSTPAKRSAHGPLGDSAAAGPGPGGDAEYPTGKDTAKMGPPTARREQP
Particulars: at 1 µM.

The target of experiment [4] is T2, Serine/threonine-protein kinase BRSK2 (Homo sapiens). Particulars: at 10 µM.
Experiment [5] concerns the target T3, Cyclin-dependent kinase 1/cyclin B1 (Homo sapiens) (UniProt P06493+P14635). The settings on record: at 10 µM.
Experiment [6] concerns the target T4, Cyclin-dependent kinase 2/cyclin A (Homo sapiens) (UniProt P24941+P20248+P78396). The settings on record: at 1 µM.
For experiment [7], the target named is T4, Cyclin-dependent kinase 2/cyclin A (Homo sapiens). The settings on record: at 10 µM.
Experiment [8] addresses T5, Cyclin-dependent kinase 2/cyclin E (Homo sapiens) (UniProt P24864+P24941+O96020). Particulars: at 1 µM.
For experiment [9], the target named is T5, Cyclin-dependent kinase 2/cyclin E (Homo sapiens). Particulars: at 10 µM.
Experiment [10] deals with T6, CDK3/cyclin E (Homo sapiens) (UniProt P24864+O96020+Q00526). The settings on record: at 10 µM.
T6 sequence (O96020 whole entry, looked up): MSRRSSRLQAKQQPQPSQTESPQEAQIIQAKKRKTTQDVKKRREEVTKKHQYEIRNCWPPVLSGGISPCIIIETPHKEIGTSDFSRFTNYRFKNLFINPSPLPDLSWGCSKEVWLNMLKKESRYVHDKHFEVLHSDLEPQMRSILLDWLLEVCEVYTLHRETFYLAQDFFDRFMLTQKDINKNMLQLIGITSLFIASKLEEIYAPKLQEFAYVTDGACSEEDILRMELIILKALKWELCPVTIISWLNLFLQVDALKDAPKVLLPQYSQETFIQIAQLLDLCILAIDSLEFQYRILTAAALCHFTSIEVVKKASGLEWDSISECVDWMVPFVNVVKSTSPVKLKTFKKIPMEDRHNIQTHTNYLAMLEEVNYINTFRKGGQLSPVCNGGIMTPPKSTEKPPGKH
T6 sequence (P24864 whole entry, looked up): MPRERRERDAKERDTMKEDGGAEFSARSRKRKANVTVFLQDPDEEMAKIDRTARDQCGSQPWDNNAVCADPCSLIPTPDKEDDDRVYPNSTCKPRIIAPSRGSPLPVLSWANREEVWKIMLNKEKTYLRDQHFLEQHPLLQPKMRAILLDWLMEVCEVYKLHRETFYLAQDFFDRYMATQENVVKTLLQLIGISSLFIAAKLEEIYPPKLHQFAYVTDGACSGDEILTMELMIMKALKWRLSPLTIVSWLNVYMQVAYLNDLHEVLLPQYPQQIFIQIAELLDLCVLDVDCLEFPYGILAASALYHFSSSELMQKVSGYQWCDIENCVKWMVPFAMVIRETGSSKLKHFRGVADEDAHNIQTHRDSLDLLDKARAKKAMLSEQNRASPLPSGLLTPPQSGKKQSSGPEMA
T6 sequence (Q00526 whole entry, looked up): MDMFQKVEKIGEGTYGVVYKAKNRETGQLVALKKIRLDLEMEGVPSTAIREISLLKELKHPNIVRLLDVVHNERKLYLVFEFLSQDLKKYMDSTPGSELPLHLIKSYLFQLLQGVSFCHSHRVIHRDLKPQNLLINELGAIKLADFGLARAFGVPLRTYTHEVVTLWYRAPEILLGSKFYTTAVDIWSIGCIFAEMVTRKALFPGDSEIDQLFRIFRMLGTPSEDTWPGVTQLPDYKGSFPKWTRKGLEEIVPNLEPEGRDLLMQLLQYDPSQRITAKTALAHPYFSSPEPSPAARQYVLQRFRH
For experiment [11], the target named is T7, Cyclin-dependent kinase 5/CDK5 activator 1 (Homo sapiens) (UniProt Q00535+Q15078). The settings on record: at 1 µM.
T7 sequence (Q00535 whole entry): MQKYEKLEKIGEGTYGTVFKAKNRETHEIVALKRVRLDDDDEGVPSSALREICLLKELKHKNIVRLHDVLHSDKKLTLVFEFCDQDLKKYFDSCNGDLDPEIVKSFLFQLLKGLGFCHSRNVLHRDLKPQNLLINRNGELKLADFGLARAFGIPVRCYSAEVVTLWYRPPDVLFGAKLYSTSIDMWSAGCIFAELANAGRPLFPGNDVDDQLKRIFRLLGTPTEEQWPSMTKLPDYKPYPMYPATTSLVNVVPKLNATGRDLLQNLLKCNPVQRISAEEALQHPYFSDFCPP
T7 sequence (Q15078 99-307 partner limits assumed): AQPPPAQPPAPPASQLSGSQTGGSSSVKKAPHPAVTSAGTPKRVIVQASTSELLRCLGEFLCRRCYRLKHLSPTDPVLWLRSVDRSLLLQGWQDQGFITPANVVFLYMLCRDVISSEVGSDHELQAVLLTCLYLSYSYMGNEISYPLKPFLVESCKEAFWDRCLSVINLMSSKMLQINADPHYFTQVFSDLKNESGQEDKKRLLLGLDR
Experiment [12] concerns the target T7, Cyclin-dependent kinase 5/CDK5 activator 1 (Homo sapiens). Particulars: at 10 µM.
The target is the same in experiment [13]. Particulars: at 1 µM. This is another data set of the same source.
The target is the same in experiment [14]. Particulars: at 10 µM. This is another data set of the same source.
Experiment [15] has as its target T8, CDK6/cyclin D3 (Homo sapiens) (UniProt P30281+Q00534). Particulars: at 1 µM.
For experiment [16], the target named is T8, CDK6/cyclin D3 (Homo sapiens). Particulars: at 10 µM.
The target of experiment [17] is T9, Cyclin-dependent kinase 7/ cyclin H (Homo sapiens) (UniProt P51946+P50613). The settings on record: at 1 µM.
The target in experiment [18] is T9, Cyclin-dependent kinase 7/ cyclin H (Homo sapiens). The settings on record: at 10 µM.
The target in experiment [19] is T3, Cyclin-dependent kinase 1/cyclin B1 (Homo sapiens). The settings on record: at 1 µM.
Experiment [20] has as its target T6, CDK3/cyclin E (Homo sapiens). The settings on record: at 1 µM.

Each structure is given as a SMILES string.

T3 sequence (P06493 whole entry, looked up): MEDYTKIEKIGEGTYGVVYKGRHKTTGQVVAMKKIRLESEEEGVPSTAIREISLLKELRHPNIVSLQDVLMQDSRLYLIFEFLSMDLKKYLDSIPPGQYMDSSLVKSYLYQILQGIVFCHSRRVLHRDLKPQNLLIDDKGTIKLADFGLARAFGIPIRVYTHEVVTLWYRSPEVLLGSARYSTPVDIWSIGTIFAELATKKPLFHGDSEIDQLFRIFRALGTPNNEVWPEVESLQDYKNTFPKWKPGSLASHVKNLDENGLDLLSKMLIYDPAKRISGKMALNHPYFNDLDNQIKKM
T3 sequence (P14635 whole entry, looked up): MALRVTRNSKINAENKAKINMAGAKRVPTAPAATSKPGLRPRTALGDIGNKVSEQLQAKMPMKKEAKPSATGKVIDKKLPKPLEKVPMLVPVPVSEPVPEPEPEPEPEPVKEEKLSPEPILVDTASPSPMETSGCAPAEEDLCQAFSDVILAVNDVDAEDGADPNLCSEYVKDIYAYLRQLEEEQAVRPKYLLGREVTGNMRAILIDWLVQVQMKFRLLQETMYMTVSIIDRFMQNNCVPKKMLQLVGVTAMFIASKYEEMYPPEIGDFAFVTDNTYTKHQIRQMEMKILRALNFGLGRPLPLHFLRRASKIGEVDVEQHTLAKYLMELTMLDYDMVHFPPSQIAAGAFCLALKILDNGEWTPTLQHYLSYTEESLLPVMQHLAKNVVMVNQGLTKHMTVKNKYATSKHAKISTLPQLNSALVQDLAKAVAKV

On to `c1cc(-c2cnn3cc(-c4ccc(OCCN5CCCCC5)cc4)cnc23)ccn1`, for which the residual activity in [1] turned out to be 86%; in [2], 32%; in experiment [3], 103%; in [4] it was 38%; in experiment [5], 39%; in [6] it was 100%. The residual activity was determined as 64% in experiment [7]; 81% in [8]; 45% in experiment [9]; 41% in [10]; 55% in experiment [11]; 10% in experiment [12]. The residual activity in [13] was determined as 73%; in [14], 19%; in [15] it was 68%; in experiment [16], 11%; in experiment [17], 50%; in experiment [18], 9%.
With `O=C1c2ccccc2-c2nc3nnnn3nc21`, the residual activity in experiment [3] came out at 121%; in experiment [4] it was 118%; in [19], 113%; in experiment [5], 103%; in experiment [6], 145%; in experiment [7] it was 100%. Moreover, the residual activity in experiment [8] was 113%; in experiment [9] it was 105%; in experiment [15], 103%; in experiment [16], 101%; in experiment [18], 129%.
In the case of `COc1cc(OC)c(/C=C2\C(=O)Nc3ccccc32)c(OC)c1`, the residual activity was 91% in experiment [1]; 84% in [2]; 91% in experiment [4]; 81% in [6]; 76% in [7]; 96% in [8]. Further, the residual activity in experiment [9] came to 95%; in [20] it was 84%; in [10], 78%; in experiment [11] it was 88%; in experiment [12], 85%; in [13], 99%. The residual activity in experiment [14] worked out at 77%; in experiment [15], 90%; in [16] it was 77%; in experiment [17] it was 90%; in experiment [18], 84%.
Regarding `O=[N+]([O-])/C=C/c1ccc2c(c1)OCO2`, the residual activity was 92% in experiment [1]; 104% in [2]; 113% in experiment [3]; 117% in experiment [4]; 100% in [19]; 113% in experiment [5]. Further, the residual activity in experiment [6] worked out at 130%; in [7] it was 93%; in experiment [8], 98%; in [9], 96%; in experiment [20], 87%; in [10] it was 88%. For the same compound, the residual activity in experiment [11] is 97%; in [12], 106%; in experiment [13], 91%; in experiment [14], 96%; in experiment [15] it was 99%; in [16] it was 98%. The residual activity in [17] amounted to 81%; in [18], 119%.
As to `C[S+]([O-])c1ccc(-c2nc(-c3ccc(F)cc3)c(-c3ccncc3)[nH]2)cc1` (centres undefined), the residual activity in experiment [1] stood at 104%; in experiment [2], 91%; in experiment [3], 102%; in experiment [4], 90%; in experiment [19], 107%; in experiment [5], 89%. Further, the residual activity amounted to 101% in experiment [6]; 104% in experiment [7]; 105% in experiment [8]; 104% in experiment [9]; 108% in experiment [20]; 93% in [10]. The residual activity was 117% in [11]; 121% in [12]; 120% in experiment [13]; 100% in experiment [14]; 116% in [15]; 111% in [16]. The residual activity in experiment [17] stood at 118%; in experiment [18], 100%.
In the case of `COC(=O)[C@@]1(O)C[C@H]2O[C@]1(C)n1c3ccccc3c3c4c(c5c6ccccc6n2c5c31)C(=O)NC4`, the residual activity was -1% in experiment [1]; 0% in experiment [2]; 1% in [3]; 0% in [4]; 5% in experiment [19]; -1% in [5]. Besides, the residual activity is 1% in experiment [6]; 0% in experiment [7]; 6% in experiment [8]; 0% in experiment [9]; 27% in experiment [20]; 2% in experiment [10]. In addition, the residual activity was found to be 4% in experiment [11]; 1% in experiment [12]; 3% in [13]; 1% in experiment [14]; 15% in experiment [15]; 4% in [16]. Moreover, the residual activity in experiment [17] turned out to be 55%; in experiment [18], 16%.
With `CCn1cnc2c(Nc3cccc(Cl)c3)nc(N[C@@H]3CCCC[C@@H]3N)nc21`, the residual activity in experiment [1] was determined as 91%; in [2], 50%; in experiment [19] it was 19%; in experiment [5], 4%; in experiment [6], 8%; in experiment [7], 0%. Besides, the residual activity in experiment [8] is 4%; in [9], -1%; in experiment [20] it was 6%; in experiment [10], 0%; in experiment [11] it was 1%; in [12], 0%. For the same compound, the residual activity in experiment [13] was 0%; in experiment [14], -1%; in experiment [15] it was 82%; in experiment [16], 31%; in experiment [17], 5%; in experiment [18] it was -1%.
In the case of `COc1ccc2c(c[n+](C)c3c4cc5c(cc4ccc23)OCO5)c1OC`, the residual activity in experiment [1] amounted to 47%; in [2] it was 48%; in experiment [4], 67%; in experiment [6], 137%; in [9], 93%; in [10], 85%. The residual activity worked out at 89% in [13], 91% in [14], 82% in experiment [16] and 87% in experiment [17].
